This passage reports z-score and composite z-score results from PubChem BioAssay.

Molecules are shown by their SMILES. Calls of active or inactive are those of the source.

Experiment [1] in a line: compound effects on differentiated 3T3-L1 adipocyte viability – cell-based, 3T3-L1 adipocytes, calcein-AM fluorescence, 48 h, basal, profiling panel (AID 1163). As to conditions: 3T3-L1 adipocytes viability, higher = more signal.
Experiment [2] can be described thus: compound effects on hepatocellular carcinoma cell viability – HepG2, calcein-AM fluorescence, 48 h, basal, profiling panel (AID 1164). The conditions noted are these: higher = more signal.
The nature of experiment [3]: compound effects on multiple myeloma cell viability – MM1S, calcein-AM fluorescence, 48 h, basal, profiling panel (AID 1165). As to conditions: higher = more signal.
The nature of experiment [4]: calcein-AM signal in unstimulated myeloma cells – cell-based, calcein-AM fluorescence, 48 h, PK04 Diversity Set, profiling panel (AID 1166).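 Further: cells grown under basal conditions without added stimulus.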 The conditions noted are these: RPMI8226 myeloma viability, higher = more signal.
A short description of experiment [5]: JC-1 mitochondrial signal, unstimulated HepG2 cells – cell-based, JC-1 fluorescence, 24 h, 100 nL compound, profiling panel (AID 1167). The conditions noted are these: HepG2 mitochondrial potential, higher = more signal.
Experiment [6] can be described thus: JC-1 mitochondrial signal, unstimulated adipocytes – cell-based, JC-1 fluorescence, 3T3-L1 adipocytes, 24 h, 100 nL compound, profiling panel (AID 1168). As to conditions: JC-1 mitochondrial fluorescence, higher = more signal, called active from +8 up or from −8 down.
Experiment [7] in a line: JC-1 mitochondrial signal, unstimulated myeloma cells – cell-based, JC-1 fluorescence, RPMI8226, 24 h, 100 nL compound, profiling panel (AID 1169). As to conditions: JC-1 mitochondrial potential fluorescence, higher = more signal.
The nature of experiment [8]: JC-1 mitochondrial signal, unstimulated MM1S myeloma – cell-based, JC-1 fluorescence, 24 h, 100 nL compound, profiling panel (AID 1170). As to conditions: MM1S mitochondrial potential, higher = more signal.
Experiment [9] can be described thus: resazurin metabolic signal in A549 cells – cell-based, resazurin fluorescence, 24 h, PK04 Diversity Set, profiling panel (AID 1171). The conditions noted are these: A549 viability, higher = more signal, called active from +8 up or from −8 down. On the technique in general: Alamar Blue is a resazurin reagent that responds to reducing activity.
Experiment [10] is described as follows: resazurin metabolic signal in HepG2 cells – cell-based, resazurin fluorescence, 24 h, PK04 Diversity Set, profiling panel (AID 1172). As to conditions: HepG2 viability, higher = more signal.
Experiment [11] in a line: budding yeast growth changes without added modifier – OD600, strain BY4716, 24 h, basal condition, primary screen (AID 1173). As to conditions: S. cerevisiae BY4716 growth, OD600, 24 h; higher = more signal, called active from +8 up or from −8 down.
The nature of experiment [12]: viability profiling in MM1S myeloma cells – cell-based, resazurin fluorescence, basal, 24 h, PK04 Diversity Set, profiling panel (AID 1174). As to conditions: higher = more signal, called active from +8 up or from −8 down.
Experiment [13] has as its target Dihydroorotate dehydrogenase (quinone), mitochondrial (Plasmodium falciparum (isolate 3D7)) (UniProt Q08210). Nature of the experiment: inhibition of P. falciparum DHODH – biochemical, C-terminal His tag, absorbance 600 nm, primary screen (AID 1175).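 Further: recombinant parasite enzyme with a five histidine tag at its C terminus.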 The conditions noted are these: PfDHODH enzyme, DCIP absorbance 600 nm; higher = more signal, called active from +8 up or from −8 down.

The nature of experiment [14]: growth modulation of vineyard yeast isolate – strain RM11-1a, OD600, basal, 24 h, primary screen (AID 1177).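 Further: cultures grown under basal conditions with no added stressor.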 The conditions noted are these: S. cerevisiae RM11-1a growth, OD600, 24 h; higher = more signal, called active from +8 up or from −8 down.
Experiment [15] in a line: growth of efflux-deficient E. coli DRC39 – strain DRC39, OD650, 24 h, E. coli filamentation inducers, primary screen (AID 1178).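 Further: growth measured as culture turbidity by optical density at 650 nm.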 The conditions noted are these: E. coli DRC39 acrAB, higher = more signal, called active from +8 up or from −8 down.
Experiment [16] in a line: growth of efflux-deficient E. coli DRC39 – strain DRC39, OD650, 48 h, E. coli filamentation inducers, primary screen (AID 1179).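 Further: screen aims at cell division blockers that make cells filament.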 As to conditions: E. coli DRC39 delta-acrAB growth, higher = more signal, called active from +8 up or from −8 down.
Experiment [17] in a line: viability profiling in RPMI8226 myeloma cells – cell-based, resazurin fluorescence, basal, 24 h, PK04 Diversity Set, profiling panel (AID 1180).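 Further: RPMI8826 multiple myeloma cell line at 5000 cells per well.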 The conditions noted are these: higher = more signal.
The target of experiment [18] is E3 ubiquitin-protein ligase XIAP (Homo sapiens) (UniProt P98170). As to the kind of experiment: small molecules binding XIAP protein – biophysical, small-molecule microarray, fluorescence 635 nm, primary screen (AID 1181).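 Further: score merges 667 nm emission and signal to noise over triplicate slides.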 The conditions noted are these: higher = more signal.
E3 ubiquitin-protein ligase XIAP (Homo sapiens), sequence (P98170 whole entry, looked up, the tested form may be a part): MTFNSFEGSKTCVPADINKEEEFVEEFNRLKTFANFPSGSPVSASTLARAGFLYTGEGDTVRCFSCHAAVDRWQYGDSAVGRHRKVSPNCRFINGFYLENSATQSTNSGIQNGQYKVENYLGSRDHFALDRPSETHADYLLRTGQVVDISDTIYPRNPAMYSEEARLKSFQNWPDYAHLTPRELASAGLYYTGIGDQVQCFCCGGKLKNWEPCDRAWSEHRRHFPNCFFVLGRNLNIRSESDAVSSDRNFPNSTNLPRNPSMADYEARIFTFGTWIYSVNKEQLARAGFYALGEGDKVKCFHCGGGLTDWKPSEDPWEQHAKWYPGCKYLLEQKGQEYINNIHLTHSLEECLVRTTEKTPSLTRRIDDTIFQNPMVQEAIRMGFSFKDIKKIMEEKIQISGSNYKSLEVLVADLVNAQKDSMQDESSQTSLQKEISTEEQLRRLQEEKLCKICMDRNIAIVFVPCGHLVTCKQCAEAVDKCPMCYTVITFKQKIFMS
Experiment [19] relates to XIP peptide (Xip251-270) binding. Nature of the experiment: XIP fragment 251-270 binding compounds – biochemical, small-molecule microarray, fluorescence 635/667 nm, 0.1 µg/mL protein, primary screen (AID 1182). As to conditions: fluorescent protein binding, 635 nm, higher = more signal, called active from +8 up or from −8 down.
Another experiment concerns XIP peptide (Xip251-270). Nature of the experiment: compounds binding XIP fragment 251-270 – biochemical, small-molecule microarray, fluorescence 635/667 nm, 0.5 µg/mL protein, primary screen (AID 1183). As to conditions: fluorescence 635 nm, higher = more signal.

Dihydroorotate dehydrogenase (quinone), mitochondrial (Plasmodium falciparum (isolate 3D7)), sequence (Q08210 whole entry, looked up): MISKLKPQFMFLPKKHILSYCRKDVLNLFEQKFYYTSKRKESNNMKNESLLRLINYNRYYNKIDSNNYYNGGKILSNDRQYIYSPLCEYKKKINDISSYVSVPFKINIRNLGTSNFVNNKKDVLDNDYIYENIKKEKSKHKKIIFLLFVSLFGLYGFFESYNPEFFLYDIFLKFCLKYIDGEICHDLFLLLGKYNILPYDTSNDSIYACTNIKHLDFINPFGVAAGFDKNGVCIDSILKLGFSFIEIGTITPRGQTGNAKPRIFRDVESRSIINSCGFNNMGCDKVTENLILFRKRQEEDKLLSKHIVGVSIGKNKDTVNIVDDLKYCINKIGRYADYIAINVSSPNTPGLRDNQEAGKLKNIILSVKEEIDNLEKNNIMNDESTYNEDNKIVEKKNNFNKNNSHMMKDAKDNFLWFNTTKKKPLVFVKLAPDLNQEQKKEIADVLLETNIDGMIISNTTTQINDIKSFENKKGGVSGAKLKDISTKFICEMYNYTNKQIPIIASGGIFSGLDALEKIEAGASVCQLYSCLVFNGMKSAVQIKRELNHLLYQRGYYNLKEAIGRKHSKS

For `O=C(NCC(F)(F)F)[C@@H]1c2ccccc2C(=O)N(C2Cc3ccccc3C2)[C@H]1c1ccc(CO)cc1`, the z-score in experiment [1] is 0.752; in experiment [2], -0.016; in [3], 0.557; in [4], -1.11; in experiment [5], 3.1; in [6] it was 0.676 (inactive). The z-score is 0.0903 in experiment [7]; -0.0546 in experiment [8]; 1.05 (inactive) in experiment [9]; 0.983 in experiment [10]; -1.06 (inactive) in [11]; 1.49 (inactive) in experiment [12]. Also, the z-score in experiment [14] was -0.763 (inactive); in experiment [15] it was 0.46 (inactive); in experiment [16], 0.249 (inactive); in experiment [17] it was 1.61. The composite z-score in experiment [13] is -1.16 (inactive); in experiment [18], -0.22; in [19], -0.729 (inactive); in the experiment on XIP peptide (Xip251-270), -1.33.
For the compound `C=CCC1(CC=C)C[C@H]2CO[C@H](c3ccc(OC)cc3)N2C1=O`, the z-score is 0.683 in experiment [1]; -0.88 in experiment [2]; 0.347 in [3]; 0.0778 in experiment [4]; 0.872 in [5]; 0.773 (inactive) in [6]. In addition, the z-score was -0.245 in experiment [7]; 0.278 in experiment [8]; 0.771 (inactive) in experiment [9]; 1.01 in [10]; -4.05 (inactive) in [11]; -1.19 (inactive) in experiment [12]. Also, the z-score in experiment [14] is -0.169 (inactive); in experiment [15] it was 1.51 (inactive); in [16], 1.03 (inactive); in experiment [17], 0.765. Also, the composite z-score in experiment [13] was 0.621 (inactive); in [18], -0.323; in [19] it was 0.842 (inactive); in the experiment on XIP peptide (Xip251-270), 0.739.
As for `O=C1c2ccccc2[C@@]2(Cc3ccccc3N(CC(F)(F)F)C2=O)[C@H](c2ccc(CO)cc2)N1Cc1ccccc1C(F)(F)F`, the z-score in [1] was 0.559; in [2], -0.167; in experiment [3] it was 0.733; in experiment [4], -1.08; in [5] it was 0.288; in experiment [6], 1.05 (inactive). In addition, the z-score in [7] was 0.753; in [8] it was 0.197; in experiment [9], -0.203 (inactive); in experiment [10], 0.528; in [11], -0.829 (inactive); in [12], 1.02 (inactive). Also, the z-score in experiment [14] was -0.49 (inactive); in [15], -0.136 (inactive); in experiment [16], -0.344 (inactive); in experiment [17] it was 1.05. The composite z-score in [13] was -3.56 (inactive); in experiment [18], -0.0446; in experiment [19] it was -0.765 (inactive); with XIP peptide (Xip251-270) it was -1.23.
Regarding `O=C1c2ccccc2C(=O)c2cc([C@H]3Oc4ccccc4S(=O)(=O)N4CCC[C@@H]34)ccc21`, the z-score was 1.07 in experiment [1]; 0.158 in experiment [2]; -2.6 in [3]; 0.558 in experiment [4]; 2.04 in experiment [5]; 0.282 (inactive) in experiment [6]. In addition, the z-score is 0.103 in experiment [7]; -0.752 in experiment [8]; 0.623 (inactive) in [9]; 1.62 in experiment [10]; -2.8 (inactive) in [11]; 0.566 (inactive) in [12]. The z-score is -1.5 (inactive) in [14], 2.89 (inactive) in experiment [15], 1.21 (inactive) in experiment [16] and 0.476 in experiment [17]. Also, the composite z-score in experiment [13] is 0.342 (inactive); in experiment [18], 0.0374; in [19], -1.15 (inactive); with XIP peptide (Xip251-270), -1.82.
With `CCOC(=O)C[C@H]1[C@H](OC(=O)c2ccc(-c3ccccc3)cc2)[C@@H](NC(=O)C2CCCCC2)c2cc(OCCCO)ccc2N1C(=O)c1ccc2ccccc2n1`, the z-score in experiment [1] is 1.25; in experiment [2], -0.0303; in [3] it was 0.881; in experiment [4] it was 0.179; in experiment [5], 2.69; in experiment [6] it was 1.82 (inactive). In addition, the z-score in [7] is -0.953; in experiment [8], 0.717; in experiment [9] it was 1.02 (inactive); in experiment [10], 1.24; in experiment [11], -0.275 (inactive); in [12] it was 1.22 (inactive). The z-score in experiment [14] is -1.33 (inactive); in experiment [15], 1.56 (inactive); in [16], 0.999 (inactive); in [17], 0.509. The composite z-score in experiment [13] is 0.478 (inactive); in experiment [18], 0.158; in [19], 0.29 (inactive); in the experiment on XIP peptide (Xip251-270), 0.0417.
